Source: PubChem BioAssay (NCI)
Compounds without any hit were thinned out: in the full panel of roughly 79,000, 15% have a hit. Unmarked numbers belong to inactive results. Calls of active or inactive are those of the source. Cut-off read from the data, not from the text of the source: active = growth inhibition above about 70%; inactive = the rest.

Columns and labels:
[1] = NCI Yeast Anticancer Drug Screen. Data for the rad50 strain (AID 155);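 note: 0% = growth of vehicle-only cultures of the same strain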; settings: S. cerevisiae rad50 strain growth inhibition; at 50.0 µM; stronger effect = higher value
Procedure, shortened: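 Vehicle-treated cultures provide the reference for the growth inhibition reported for compound-exposed, repair-deficient yeast.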

[2] = NCI Yeast Anticancer Drug Screen. Data for the mec2-1 strain (AID 157); settings: S. cerevisiae mec2-1 strain, at 50.0 µM, stronger effect = higher value
Procedure, shortened: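 Vehicle-treated cultures served as reference for growth inhibition of compound-exposed mec2-1 yeast.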

[3] = NCI Yeast Anticancer Drug Screen. Data for the sgs1 mgt1 strain (AID 161);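 note: 0% = growth of cultures given vehicle only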; settings: S. cerevisiae sgs1 mgt1 strain, at 50.0 µM, stronger effect = higher value
Procedure, shortened: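 Genetically altered yeast, compound exposure, growth inhibition relative to vehicle.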

[4] = NCI Yeast Anticancer Drug Screen. Data for the cln2 rad14 strain (AID 165);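 note: 0% = growth equal to vehicle treated cultures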; settings: S. cerevisiae cln2 rad14 strain, at 50.0 µM, stronger effect = higher value
Procedure, shortened: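 Each compound was tested on cln2 rad14 yeast. Inhibition of growth was calculated against vehicle-exposed controls.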

[5] = NCI Yeast Anticancer Drug Screen. Data for the bub3 strain (AID 167); settings: S. cerevisiae bub3 mutant strain, at 50.0 µM, stronger effect = higher value
Procedure, shortened: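 Mutant yeast screening strain plus compound; vehicle-treated cultures serve as the 0% inhibition reference.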

[6] = NCI Yeast Anticancer Drug Screen. Data for the mlh1 rad18 strain (AID 175); settings: S. cerevisiae mlh1 rad18 strain growth inhibition; at 50.0 µM; stronger effect = higher value
Procedure, shortened: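 Vehicle-treated cultures served as the reference for growth inhibition in a yeast strain carrying DNA damage repair alterations exposed to each compound.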

SMILES | growth inhibition [1] | growth inhibition [2] | growth inhibition [3] | growth inhibition [4] | growth inhibition [5] | growth inhibition [6]
O=c1[nH]c(=O)c2[nH]c(N=Nc3ccc(N(CCCl)CCCl)cc3)nc2[nH]1 | 20.9% | 6.1% | 34.6% | 38.1% | 10.7% | 17.6%
O=c1ccc2cc3ccoc3c(O)c2o1 | 28.6% | 0% | 25.7% | 30.6% | 10.8% | 18.2%
Nc1c([N+](=O)[O-])cncc1[N+](=O)[O-] | -30.6% | -4.15% | -14.3% | -40.6% | -41.9% | -6.8%
CC(C)CCCC(C)CCC1C(=O)NC(=S)NC1=O (stereo unspecified) | 8.45% | 10.2% | -4.4% | 1.75% | -3.05% | 32.1%
O=C1CCC(=O)N1c1ccc([As](=O)(O)O)cc1 | -2.55% | -9.15% | 13.2% | -28.1% | 0.6% | -16.9%
CCC1(C/C=C/Cl)C(=O)NC(=O)NC1=O | 7.65% | -3.5% | -29.5% | -38.5% | 6.45% | -29.1%
CN(C)c1ccc(N=Nc2ccc([As](=O)(O)O)cc2)cc1 | -23.1% | -10.6% | -11.8% | -35.1% | -5.15% | -0.4%
O=C1NC(=O)C(Cc2cccc(OCc3ccccc3)c2)C(=O)N1 | 20.1% | 2.2% | -1.65% | 5.1% | 0.1% | -52%
CC1=CC2OC3CC4OC(=O)/C=C/C=C/C(C(C)O)OCC/C(C)=C/C(=O)OCC2(CC1)C4(C)C31CO1 (stereo unspecified) | 92% (active) | 94.1% (active) | 93.3% (active) | 92.2% (active) | 92.6% (active) | 90.7% (active)
N#CCC(=O)[O][Sn]([c]1ccccc1)([c]1ccccc1)[c]1ccccc1 | 98% (active) | 98.3% (active) | 98.8% (active) | 97.8% (active) | 97.8% (active) | 98.7% (active)
CN(C)C1C(=O)C(C(=O)NP(=O)(NCCCO)N(CCCl)CCCl)=C(O)C2(O)C(=O)C3=C(O)c4c(O)cccc4C(C)(O)C3CC12 (stereo unspecified) | 27.6% | 20.1% | 21.9% | 15.3% | 25.6% | 6.9%
O=C(COc1ccc(Cl)cc1)Nc1ccc(Cl)cc1C(=O)c1ccccc1 | -15.8% | -8.9% | 17.3% | 18.8% | 1.1% | -18.4%
O=C(c1ccccc1)C1NC1c1ccccc1 (stereo unspecified) | 13.8% | 39.4% | 1.65% | -16.6% | 19.8% | 10.2%
CC(=O)OC[C@]12CCC(C)=C[C@H]1O[C@@H]1[C@H](O)[C@@H](OC(C)=O)[C@@]2(C)[C@@]12CO2 | -9.2% | -26.6% | 14.9% | -3.45% | -1.3% | -6.7%
CCCCCCP(=O)(CCCCCC)CCCCCC (tested in a mixture with another compound) | 77.3% (active) | 83.6% (active) | 87.5% (active) | 78.6% (active) | 62% | 84.2% (active)
C1CCN2COCC2C1 (stereo unspecified) | -16.2% | -16.9% | -38.5% | 0.7% | -17.2% | 22.4%
c1cc[c]([Pb]([S]c2ccccn2)([c]2ccccc2)[c]2ccccc2)cc1 | 99.2% (active) | 99.1% (active) | 99.5% (active) | 99% (active) | 99% (active) | 99.2% (active)
CCOP(=O)(CC(=O)c1cc2ccccc2[nH]1)OCC | -3.5% | 12.6% | -2.1% | 1.2% | -8.1% | -19.8%
CCNc1ccc([N+](=O)[O-])cc1[N+](=O)[O-] | 11.3% | 16.9% | 7.45% | 4.5% | -6.4% | 5.9%
CCC[CH2][Sn]([Br])([c]1ccccc1)[c]1ccccc1 | 99% (active) | 99% (active) | 99.4% (active) | 99.1% (active) | 99% (active) | 98.9% (active)
C[C@]12CCC(=O)C[C@@H]1CC[C@@H]1[C@@H]2CC[C@]2(C)[C@@H]3OCCC[C@H]3C[C@@H]12 | 22.4% | -0.5% | 46.5% | 14.7% | 19.1% | 39.2%

SMILES | growth inhibition [1] | growth inhibition [2] | growth inhibition [3] | growth inhibition [4] | growth inhibition [5] | growth inhibition [6]
O=C(Nc1cccc(Cl)c1)Oc1ccc(S(=O)(=O)F)cc1Cl | 92.3% (active) | 94.7% (active) | 95.7% (active) | 91.2% (active) | 90.9% (active) | 94.8% (active)
S=C([SH2+])[SH2+].S=C([SH2+])[SH2+].[Pt+2].c1ccc(C[P+](c2ccccc2)(c2ccccc2)c2ccccc2)cc1 | 44.7% | 3.45% | 36.2% | -16.6% | 3.6% | -0.1%
O=c1c(O)c(-c2ccccc2)oc2ccccc12.[Zr] | -22.1% | -6.65% | -7.7% | 18.4% | 22.4% | -7.75%
CNC(=O)Oc1cccc2c(OC3OC(CO)C(O)C(O)C3O)cccc12 (stereo unspecified) | -25.5% | 19.4% | -12.8% | -16.7% | 2.05% | -23.9%
CCCC[N+]1(C)CCC(OC(=O)C(O)(c2ccccc2)C2CCCC2)C1 (stereo unspecified) | 15.6% | 5.25% | 5.3% | -32.8% | -6.3% | -5.5%
CN/N=C(/CCN1CCCC1)CC(c1ccccc1)c1c(O)c2ccccc2oc1=O (stereo unspecified) | 35.5% | 9% | 29.6% | 35.2% | 31.5% | 37.4%
COC(=O)C1=CO[C@@H](C)[C@@H]2CN3CCc4c([nH]c5cc(OC)ccc45)[C@@H]3C[C@H]12 | -0.2% | -28.9% | -11.1% | -2.9% | -27% | -19.2%
S=C(N=Nc1ccccc1)NNc1ccccc1.[Zn+2] | 28.1% | -9.35% | 19.4% | 12.3% | 36% | 12.3%
O=C(O)c1cccc([As]=[As]c2cccc(C(=O)O)c2)c1 (stereo unspecified) | 8.4% | -9.35% | -8.75% | 83.2% (active) | -65.3% | 1%
C[N+](C)=C(Cl)Cl | 1.75% | -30.1% | -8.1% | 4.15% | -7.85% | -12.9%
CC(=O)C1CCC2C3CCC4CC(O)CCC4(C)C3CCC12C (stereo unspecified) | 6.2% | -59% | 16.8% | 26.8% | 10% | -7.3%
C1CN1[PH+](N1CC1)N1CC1.[C-]#[O+].[C-]#[O+].[C-]#[O+].[C-]#[O+].[C-]#[O+].[W] | -12.8% | -3.85% | -21% | -43.9% | 13.1% | 3.1%
CCC(OC(=O)C1C(C=C(C)C)C1(C)C)c1cc2c(cc1Cl)OCO2 (stereo unspecified) | -8.05% | -19.1% | -7.3% | -13.3% | -10.7% | -20.8%
CCCCN(CCCC)CC(O)c1cc(Cl)c(Cl)cc1C (stereo unspecified) | 10.5% | -13.2% | 35.1% | -1.3% | 27.4% | 25.3%
Cc1ccccc1/C(=C/c1ccc([N+](=O)[O-])cc1)C(=O)Nc1ccc(S(=O)(=O)F)cc1 | 97.1% (active) | 95.5% (active) | 96.3% (active) | 96.3% (active) | 96.5% (active) | 97.5% (active)
CC(C)N[C@@H]1CCC[C@H]1O | 4.5% | -0.1% | -17.1% | 11.7% | 4.05% | -19.5%
OCC(Br)CBr (stereo unspecified) | 40.9% | 0.35% | -3.6% | -62.6% | -11.7% | -4.5%
CCCCOP(=O)(O)OCCCC.[V] | -0.55% | -1.55% | -1.55% | -17.1% | -10.9% | 0.65%
CC(C)=CCC1=C(OOC2=C(CC=C(C)C)C(=O)c3ccccc3C2=O)C(=O)c2ccccc2C1=O | 36.8% | 23.8% | 43% | 11.1% | 5.05% | 5.7%
c1ccc(-c2cc(-c3ccccc3)c(OOc3c(-c4ccccc4)cc(-c4ccccc4)cc3-c3ccccc3)c(-c3ccccc3)c2)cc1 | -6.7% | -0.7% | -0.95% | -27.9% | -10% | 16.6%
